Source: PubChem BioAssay AID1159580 (chemical genetic matrix, 2015)
The whole screen tested about 5,500 compounds, of which about 2,000 (36%) were called active. Not shown: some 18% with an inconclusive outcome. No stated cut-off is given here; in the data, active means normalized growth mostly below about 0.91 (no sharp cut-off); inconclusive means no clear call, values can overlap the other calls; inactive means mostly above about 0.92. The list shows a part of the results.

Assay: chemical genetic growth profiling, strain panel (AID 1159580);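 further: tested at 20 µM; growth read once vehicle control cultures reached saturation at 30 °C; 1 = growth at the plate median or of vehicle wells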
Details: growth OD

Measured: normalized growth

N=C(N)N
inactive: S. cerevisiae deletion strains, locus YJR075W, strain HOC1, stronger effect = lower value 0.988 | S. cerevisiae deletion strains, locus YKL009W, strain mrt4, stronger effect = lower value 0.997 | S. cerevisiae deletion strains, locus YKL068W, stronger effect = lower value 0.982 | S. cerevisiae deletion strains, locus YKL085W, strain MDH1 (second series), stronger effect = lower value 0.97 | S. cerevisiae deletion strains, locus YKL085W, strain MDH1, stronger effect = lower value 0.97 | S. cerevisiae deletion strains, locus YKL160W, strain elf1, stronger effect = lower value 1 | S. cerevisiae deletion strains, locus YKL190W, strain CNB1, stronger effect = lower value 0.993 | S. cerevisiae deletion strains, locus YKR001C, strain vps1, stronger effect = lower value 0.996 | S. cerevisiae deletion strains, locus YKR026C, strain gcn3, stronger effect = lower value 0.999 | S. cerevisiae deletion strains, locus YKR091W, strain srl3, stronger effect = lower value 1 | S. cerevisiae deletion strains, locus YLL001W, strain dnm1, stronger effect = lower value 0.993 | S. cerevisiae deletion strains, locus YLL026W, stronger effect = lower value 0.994 | S. cerevisiae deletion strains, locus YLL041C, strain sdh2, stronger effect = lower value 1 | S. cerevisiae deletion strains, locus YLR027C, strain aat2, stronger effect = lower value 1.01 | S. cerevisiae deletion strains, locus YLR039C, strain RIC1, stronger effect = lower value 1.01 | S. cerevisiae deletion strains, locus YLR058C, strain SHM2, stronger effect = lower value 0.999 | S. cerevisiae deletion strains, locus YLR102C, strain apc9, stronger effect = lower value 0.986 | S. cerevisiae deletion strains, locus YLR113W, strain HOG1, stronger effect = lower value 0.996 | S. cerevisiae deletion strains, locus YLR221C, strain rsa3, stronger effect = lower value 0.982 | S. cerevisiae deletion strains, locus YLR258W, strain gsy2, stronger effect = lower value 0.996 | S. cerevisiae deletion strains, locus YLR262C, strain YPT6 (second series), stronger effect = lower value 0.991 | S. cerevisiae deletion strains, locus YLR262C, strain YPT6, stronger effect = lower value 1.01 | S. cerevisiae deletion strains, locus YLR268W, strain sec22, stronger effect = lower value 0.937 | S. cerevisiae deletion strains, locus YLR320W, strain mms22, stronger effect = lower value 0.983 | S. cerevisiae deletion strains, locus YLR330W, strain CHS5, stronger effect = lower value 0.991 | S. cerevisiae deletion strains, locus YLR342W, strain FKS1 (second series), stronger effect = lower value 1.13 | S. cerevisiae deletion strains, locus YLR342W, strain FKS1, stronger effect = lower value 0.993 | S. cerevisiae deletion strains, locus YLR357W, strain rsc2, stronger effect = lower value 0.977 | S. cerevisiae deletion strains, locus YLR370C, strain arc18, stronger effect = lower value 1.01 | S. cerevisiae deletion strains, locus YLR371W, strain rom2, stronger effect = lower value 0.961 | S. cerevisiae deletion strains, locus YLR384C, strain iki3, stronger effect = lower value 0.985 | S. cerevisiae deletion strains, locus YLR418C, strain cdc73, stronger effect = lower value 1.02 | S. cerevisiae deletion strains, locus YML016C, strain PPZ1, stronger effect = lower value 1 | S. cerevisiae deletion strains, locus YML032C, strain rad52, stronger effect = lower value 0.96 | S. cerevisiae deletion strains, locus YML120C, strain ndi1, stronger effect = lower value 1.02 | S. cerevisiae deletion strains, locus YML124C, strain tub3, stronger effect = lower value 0.991 | S. cerevisiae deletion strains, locus YMR058W, strain fet3, stronger effect = lower value 1 | S. cerevisiae deletion strains, locus YMR078C, strain ctf18, stronger effect = lower value 0.967 | S. cerevisiae deletion strains, locus YMR125W, strain sto1, stronger effect = lower value 0.996 | S. cerevisiae deletion strains, locus YMR129W, stronger effect = lower value 0.992 | S. cerevisiae deletion strains, locus YMR205C, strain PFK2, stronger effect = lower value 1.01 | S. cerevisiae deletion strains, locus YMR223W, strain ubp8, stronger effect = lower value 1.02 | S. cerevisiae deletion strains, locus YMR231W, strain pep5, stronger effect = lower value 0.994 | S. cerevisiae deletion strains, locus YMR263W, strain SAP30, stronger effect = lower value 0.992 | S. cerevisiae deletion strains, locus YMR307W, strain GAS1, stronger effect = lower value 1.14 | S. cerevisiae deletion strains, locus YNL067W, strain RPL9B, stronger effect = lower value 0.987 | S. cerevisiae deletion strains, locus YNL071W, strain lat1, stronger effect = lower value 1.01 | S. cerevisiae deletion strains, locus YNL128W, strain TEP1, stronger effect = lower value 0.995 | S. cerevisiae deletion strains, locus YNL153C, strain GIM3, stronger effect = lower value 1 | S. cerevisiae deletion strains, locus YNL183C, strain NPR1, stronger effect = lower value 0.949 | S. cerevisiae deletion strains, locus YNL209W, strain ssb2, stronger effect = lower value 1.02 | S. cerevisiae deletion strains, locus YNL233W, strain BNI4, stronger effect = lower value 0.994 | S. cerevisiae deletion strains, locus YNL248C, strain rpa49, stronger effect = lower value 0.92 | S. cerevisiae deletion strains, locus YNL250W, strain rad50, stronger effect = lower value 0.99 | S. cerevisiae deletion strains, locus YNL271C, strain bni1, stronger effect = lower value 0.993 | S. cerevisiae deletion strains, locus YNL298W, strain CLA4, stronger effect = lower value 0.999 | S. cerevisiae deletion strains, locus YNL307C, strain MCK1, stronger effect = lower value 0.991 | S. cerevisiae deletion strains, locus YNL322C, strain KRE1 (second series), stronger effect = lower value 0.997 | S. cerevisiae deletion strains, locus YNL322C, strain KRE1, stronger effect = lower value 0.993 | S. cerevisiae deletion strains, locus YNR049C, strain mso1, stronger effect = lower value 0.991 | S. cerevisiae deletion strains, locus YNR052C, strain pop2, stronger effect = lower value 0.971 | S. cerevisiae deletion strains, locus YOL006C, strain TOP1, stronger effect = lower value 0.979 | S. cerevisiae deletion strains, locus YOL012C, strain htz1 0.806 | S. cerevisiae deletion strains, locus YOL147C, strain pex11, stronger effect = lower value 0.976 | S. cerevisiae deletion strains, locus YOR001W, strain rrp6, stronger effect = lower value 0.949 | S. cerevisiae deletion strains, locus YOR061W, strain CKA2, stronger effect = lower value 0.991 | S. cerevisiae deletion strains, locus YOR069W, strain VPS5, stronger effect = lower value 0.999 | S. cerevisiae deletion strains, locus YOR070C, strain gyp1, stronger effect = lower value 0.979 | S. cerevisiae deletion strains, locus YOR080W, strain dia2, stronger effect = lower value 0.979 | S. cerevisiae deletion strains, locus YOR083W, strain WHI5, stronger effect = lower value 1.01 | S. cerevisiae deletion strains, locus YOR106W, strain vam3, stronger effect = lower value 1.01 | S. cerevisiae deletion strains, locus YOR136W, strain idh2, stronger effect = lower value 0.986 | S. cerevisiae deletion strains, locus YOR144C, strain elg1, stronger effect = lower value 0.977 | S. cerevisiae deletion strains, locus YOR184W, strain ser1, stronger effect = lower value 0.974 | S. cerevisiae deletion strains, locus YOR231W, strain MKK1, stronger effect = lower value 1.02 | S. cerevisiae deletion strains, locus YOR265W, strain rbl2, stronger effect = lower value 0.998 | S. cerevisiae deletion strains, locus YOR270C, strain vph1, stronger effect = lower value 0.969 | S. cerevisiae deletion strains, locus YOR290C, strain snf2, stronger effect = lower value 0.975 | S. cerevisiae deletion strains, locus YOR316C, strain cot1, stronger effect = lower value 0.965 | S. cerevisiae deletion strains, locus YPL051W, strain arl3, stronger effect = lower value 0.983 | S. cerevisiae deletion strains, locus YPL055C, strain LGE1, stronger effect = lower value 1.01 | S. cerevisiae deletion strains, locus YPL078C, strain atp4, stronger effect = lower value 1.01 | S. cerevisiae deletion strains, locus YPL106C, strain sse1, stronger effect = lower value 1.01 | S. cerevisiae deletion strains, locus YPL240C, strain hsp82, stronger effect = lower value 0.999 | S. cerevisiae deletion strains, locus YPL241C, strain CIN2, stronger effect = lower value 0.998 | S. cerevisiae deletion strains, locus YPL256C, strain CLN2, stronger effect = lower value 1.07 | S. cerevisiae deletion strains, locus YPR119W, strain clb2, stronger effect = lower value 0.974 | S. cerevisiae deletion strains, locus YPR141C, strain kar3, stronger effect = lower value 0.982 | S. cerevisiae deletion strains, locus YPR163C, strain tif3, stronger effect = lower value 0.976 | S. cerevisiae deletion strains, locus YPR167C, strain met16, stronger effect = lower value 0.971 | S. cerevisiae deletion strains, strain wtn01, stronger effect = lower value 0.981 | S. cerevisiae strains, strain wild type, stronger effect = lower value 1
